The values below come from PubChem BioAssay (NCATS).

Inconclusive results are not listed. Activity calls are given as the source filed them. Unless noted, calls come from the whole dose curve; as a rule, active = well fitted inhibition curve with a large enough effect; inconclusive = small, poorly fitted or top-dose-only effect; inactive = no such curve, though single readings can be large or run the other way.

Assay [1] can be described thus: qHTS profiling of the MIPE4 collection as inhibitors of Plasmodium falciparum (DD2) proliferation (AID 743345; call rule not given here). The note with it: P. falciparum Dd2 in erythrocytes, SYBR Green DNA, 72 h; at 28.5 µM (top of the series) unless noted. In outline:
(§1)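 Parasite DNA was quantified by SYBR Green I fluorescence (ex 485, em 535 nm) after overnight lysis in saponin/Triton buffer at room temperature. Cultures at 0.3% parasitemia and 2.5% hematocrit were first exposed to compound for 72 h at 37 C; signals were normalised to artemisinin (0.29 uM) and vehicle wells.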
A general note: Quantitative high-throughput screening tests each substance at several concentrations.

A short description of assay [2]: qHTS profiling of the MIPE4 collection as inhibitors of Plasmodium falciparum (DD2) proliferation (Rep 2) (AID 743346; call rule not given here). The note with it: P. falciparum Dd2 in erythrocytes, SYBR Green DNA, 72 h; at 28.5 µM (top of the series) unless noted. In outline:
as §1

Assay [3] is described as follows: qHTS profiling of the MIPE4 collection as inhibitors of Plasmodium falciparum (HB3) proliferation (AID 743347; call rule not given here;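 note: plate controls were DMSO vehicle wells for no effect and artemisinin wells for full effect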). The note with it: P. falciparum HB3 in erythrocytes, SYBR Green DNA, 72 h; at 28.5 µM (top of the series) unless noted. In outline: as §1
Assay [4] is described as follows: High-throughput drug toxicity screening in the BPDCN cell line Cal-1 (AID 1224825; call rule not given here). The note with it: Cal-1 BPDCN cell viability, qHTS; at 45.8 µM (top of the series) unless noted. In a few lines:
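CellTiter-Glo luminescence after 48 h compound exposure; percent activity scaled with DMSO as 100% and bortezomib (9.2 uM final) as 0%. Cal-1 cells seeded at 500/well in RPMI, 10% FBS, no phenol red.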

Assay [5] in a line: qHTS assay for measurement of the activity of small molecule inhibitors on Zika virus induced Caspase-3 activity in human iPSC derived neural progenitor cells (hNPCs) (AID 1224857). Note: % of control where 0% means no effect; nearly all actives have a fitted effect of over 65% in size. In outline:
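Pretreat hNPCs with compound 1 h; infect ZIKV 2 FFU/cell; 6 h 37 C, 5% CO2; Caspase-Glo 3/7, 30 min RT; luminescence; normalize to no-virus and virus-only wells.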

Assay [6] in a line: qHTS assay for measurement of the activity of small molecule inhibitors on Zika virus induced Caspase-3 activity in human astrocytoma cells (AID 1224859).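 Note: plate controls were ZIKV-infected untreated cells for no effect and uninfected cells for full effect.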 In outline: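 Human SNB-19 astrocytoma cells in RPMI 1640 with 10% FBS receive compound one hour ahead of Zika virus at 2 FFU/cell. After 6 h infection, caspase-3/7 activity is detected by Caspase-Glo luminescence.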
The nature of assay [7]: qHTS Screen of the MIPE 4.0 Collection Against Ewings Sarcoma (RDES) (AID 1259252). Note: nearly all actives have a fitted effect of over 35% in size. Note: potency is the fitted concentration of half-maximal effect. In outline:
(§2)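 Dose series incubated 48 h with cells in RPMI plus 5% FBS, glutamine and penicillin/streptomycin; cell viability then quantified via CellTiter-Glo.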

Assay [8] can be described thus: qHTS Screen of the MIPE 4.0 Collection Against Ewings Sarcoma (TC71) (AID 1259253). Note: nearly all actives have a fitted effect of over 40% in size. Note: potency is the fitted concentration of half-maximal effect. In a few lines: as §2
Assay [9] can be described thus: qHTS Screen of the MIPE 4.0 Collection Against Ewings Sarcoma (EW8) (AID 1259255).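 For viability: 100% = DMSO-treated cells and 0% = medium-only wells without cells.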 Note: nearly all actives have a fitted effect of over 35% in size. Note: potency is the fitted concentration of half-maximal effect. In outline: as §2

Consider `CC(Cc1ccc(O)c(O)c1)(NN)C(=O)O` (centres undefined), for which the parasite growth remaining, % of DMSO control (lower = more inhibition) in assay [1] came out at 15.4%. The parasite growth, % of control (lower = inhibition) in [2] stood at 75.5%. In assay [3], the growth, % of control was determined as 54.9%. In [4], the viability (% of control) is 91.3%. In addition, the Potency result in assay [5], in [6], in assay [7], in assay [8] and in assay [9] was “inactive” in each case.

In the case of `CC(C)(O)[C@H]1CC[C@@](C)([C@H]2[C@@H](O)C[C@@]3(C)[C@@H]4C[C@H](O[C@@H]5O[C@H](CO)[C@@H](O)[C@H](O)[C@@H]5O)[C@H]5C(C)(C)[C@@H](O[C@@H]6OC[C@@H](O)[C@H](O)[C@@H]6O)CC[C@@]56C[C@@]46CC[C@]23C)O1`, in assay [1], the parasite growth remaining, % of DMSO control (lower = more inhibition) was 135%. In addition, in [2], the parasite growth, % of control (lower = inhibition) came out at 89.1%. The same molecule came in with a growth, % of control in assay [3] of 81.9%. Further, the viability (% of control) in [4] is 112%. Also, the Potency result in assay [5], in assay [6] and in [9] was “inactive” each time. The Potency is 10.5 µM (active) in [7] and 8.33 µM (active) in [8].

As for `CCOC(=O)N1CCN([N+]([O-])=NOc2ccc([N+](=O)[O-])cc2C#N)CC1`, the parasite growth remaining, % of DMSO control (lower = more inhibition) in [1] was determined as 23.5%. The parasite growth, % of control (lower = inhibition) in [2] is 17.1%. Moreover, in [3], the growth, % of control came to 19.1%. Moreover, the viability (% of control) in assay [4] came to 10.9%. Moreover, the Potency result in assay [5] and in assay [6] was “inactive” in each case. Moreover, the figures for the Potency in [7], in assay [8] and in assay [9] were 2.09 µM (active), 2.64 µM (active) and 2.35 µM (active), respectively.

In the case of `COC1=C(OC)C(=O)C(CC=C(C)CCC=C(C)CCC=C(C)CCC=C(C)CCC=C(C)CCC=C(C)CCC=C(C)CCC=C(C)CCC=C(C)CCC=C(C)C)=C(C)C1=O`, the parasite growth remaining, % of DMSO control (lower = more inhibition) in [1] was found to be 46.1%. The parasite growth, % of control (lower = inhibition) in [2] stood at 131%. Besides, the growth, % of control in [3] is 97.8%. Besides, the viability (% of control) in assay [4] was determined as 111%. Further, the Potency result in assay [5], in [6], in assay [7], in assay [8] and in [9] was “inactive” each time.

With `Cn1c(Nc2ccc(C(F)(F)F)cc2)nc2cc(Oc3ccnc(-c4ncc(C(F)(F)F)[nH]4)c3)ccc21`, the parasite growth remaining, % of DMSO control (lower = more inhibition) in [1] worked out at 10.9%. Moreover, the parasite growth, % of control (lower = inhibition) in assay [2] worked out at 19.4%. Moreover, the viability (% of control) in [4] was 13.2%. Further, the Potency entry in [5] and in [6] was “inactive” in each case. Also, the Potency in assay [8] is 7.43 µM (active); in [9], 5.26 µM (active).

For the molecule `CC1(C)CC(O)CC(C)(C)N1[O]`, the viability (% of control) in assay [4] was 102%. Besides, the Potency result in assay [5], in assay [7], in [8] and in assay [9] was “inactive” throughout.

With `O=C(C[C@@H]1CC=CCCC(=O)O[C@H](c2ccccc2)CNC1=O)NCc1ccc(Cl)cc1`, the parasite growth remaining, % of DMSO control (lower = more inhibition) in assay [1] was 96.1%. In addition, in assay [2], the parasite growth, % of control (lower = inhibition) was 65.3%. Besides, the growth, % of control in [3] turned out to be 54.9%. The viability (% of control) in assay [4] was 94.4%. Moreover, the Potency entry in assay [5], in assay [6], in assay [7], in [8] and in assay [9] was “inactive” in each case.

Turning to `O=C1CSC(=O)N1C(CCc1ccncc1)COc1ccc(-c2cccc([N+](=O)[O-])c2)cc1` (centres undefined), the parasite growth remaining, % of DMSO control (lower = more inhibition) in assay [1] was found to be 49.4%. Moreover, in assay [2], the parasite growth, % of control (lower = inhibition) is 32.8%. Also, in assay [3], the growth, % of control turned out to be 4.69%. The viability (% of control) in assay [4] worked out at 33%. Also, the Potency result in assay [5] and in [6] was “inactive” throughout. Besides, the results for the Potency in assay [7], in [8] and in assay [9] were 2.96 µM (active), 4.69 µM (active) and 13.2 µM (active), respectively.

As to `CC(=O)N[C@H]1[C@@H]([C@H](O)[C@H](O)CO)OC(C(=O)O)=C[C@@H]1N=C(N)N`, the viability (% of control) in assay [4] turned out to be 124%. The Potency result in [5], in assay [7], in assay [8] and in assay [9] was “inactive” each time.

Turning to `CCCCCCCCCCCCc1ccc(S(=O)(=O)Nc2nncs2)cc1`, in assay [1], the parasite growth remaining, % of DMSO control (lower = more inhibition) stood at 92.3%. Also, the parasite growth, % of control (lower = inhibition) in [2] was determined as 80.6%. Further, the growth, % of control in [3] was found to be 117%. The viability (% of control) in assay [4] stood at 105%. Further, the Potency entry in assay [5], in [6], in assay [7], in assay [8] and in assay [9] was “inactive” each time.

Regarding `Cc1cnc(Nc2ccc(CN3CCOCC3)cc2)nc1Nc1cccc(S(=O)(=O)NC(C)(C)C)c1`, the parasite growth remaining, % of DMSO control (lower = more inhibition) in [1] is 8.36%. Further, the parasite growth, % of control (lower = inhibition) in assay [2] was 16.8%. The same molecule displayed a growth, % of control in assay [3] of 4.53%. Besides, the viability (% of control) in assay [4] is 3.36%. In addition, in assay [5], the Potency entry was “inactive”. In addition, the Potency is 3.32 µM (active) in assay [7], 3.32 µM (active) in assay [8] and 2.64 µM (active) in assay [9].

Regarding `Cc1cnn(C)c1C(=O)Nc1cc(Nc2ccc3c(C=Cc4ccccn4)n[nH]c3c2)ccc1F`, the parasite growth remaining, % of DMSO control (lower = more inhibition) in assay [1] came out at 12.8%. The parasite growth, % of control (lower = inhibition) in assay [2] stood at 19.1%. Also, the viability (% of control) in [4] was 10.9%. The Potency result in assay [5] is “inactive”. In addition, the Potency in [7] was 26.4 µM (active); in [8], 16.6 µM (active); in assay [9] it was 18.7 µM (active).

`COc1cc(N2CCC(C(N)=O)CC2)ccc1Nc1nc(N)c(Cl)c(Nc2ccccc2S(=O)(=O)C(C)C)n1`: the parasite growth remaining, % of DMSO control (lower = more inhibition) in assay [1] came to 37.8%. Further, the parasite growth, % of control (lower = inhibition) in [2] was 35.9%. In addition, in assay [3], the growth, % of control was determined as 53.9%. Besides, in assay [4], the viability (% of control) amounted to 10.6%. For the same molecule, the Potency entry in [5] and in assay [6] was “inactive” each time. In addition, the Potency in [7] is 1.05 µM (active); in [8], 16.6 µM (active); in [9], 20.9 µM (active).

For `C[C@H](O)[C@@H]1C(=O)N2C(C(=O)O)=C(S[C@@H]3CN[C@H](CNS(N)(=O)=O)C3)[C@@H](C)[C@@H]12`, in assay [1], the parasite growth remaining, % of DMSO control (lower = more inhibition) was found to be 99.1%. Further, the parasite growth, % of control (lower = inhibition) in assay [2] was 82.6%. Also, the growth, % of control in assay [3] worked out at 87.8%. Also, in assay [4], the viability (% of control) turned out to be 112%. Moreover, the Potency result in assay [5], in assay [6], in assay [7], in [8] and in assay [9] was “inactive” each time.

For `CCNC(=O)c1cc2c(-c3cc(OCCN4CCCC4)c(Cl)cc3Cl)nc(N)nc2s1`, in [1], the parasite growth remaining, % of DMSO control (lower = more inhibition) turned out to be 9.23%. Besides, the parasite growth, % of control (lower = inhibition) in [2] amounted to 25.1%. The growth, % of control in assay [3] was 5.43%. For the same molecule, the viability (% of control) in assay [4] was found to be 13.8%. Moreover, the Potency entry in assay [5] and in assay [6] was “inactive” in each case. In addition, the Potency in assay [7] is 1.18 µM (active); in assay [8], 1.32 µM (active); in [9], 1.18 µM (active).

For `O=C(CN1C(=O)C2(CCCC2)NC[C@H]1c1cc(F)cc(F)c1)Nc1ccc2c(c1)C[C@@]1(C2)C(=O)Nc2ncccc21`, the parasite growth remaining, % of DMSO control (lower = more inhibition) in assay [1] amounted to 86.9%. The parasite growth, % of control (lower = inhibition) in assay [2] came to 26.1%. This molecule gave a growth, % of control in [3] of 40.3%. In assay [4], the viability (% of control) was 107%. Further, the Potency result in assay [5], in assay [6], in assay [7], in assay [8] and in assay [9] was “inactive” each time.

As for `CCS(=O)(=O)Nc1ccc2[nH]c(O)c(C(=Nc3ccc(CN4CCCCC4)cc3)c3ccccc3)c2c1`, the parasite growth remaining, % of DMSO control (lower = more inhibition) in [1] came to 7.14%. The parasite growth, % of control (lower = inhibition) in assay [2] worked out at 13.8%. In addition, the growth, % of control in [3] came out at 4.28%. The viability (% of control) in [4] came out at 7.15%. For the same molecule, the Potency result in assay [5] and in assay [6] was “inactive” each time. The Potency in [7] was 0.662 µM (active); in [8], 0.132 µM (active); in [9] it was 0.0833 µM (active).

Consider `N#CC(=Cc1ccc(O)c(O)c1)C(=O)NCc1ccccc1`, for which the parasite growth remaining, % of DMSO control (lower = more inhibition) in assay [1] stood at 87.2%. Further, the parasite growth, % of control (lower = inhibition) in [2] was found to be 51.8%. The molecule also yielded a growth, % of control in [3] of 48.1%. The viability (% of control) in assay [4] stood at 45.8%. Also, the Potency result in assay [5] and in assay [6] was “inactive” each time. The results for the Potency in assay [7], in assay [8] and in assay [9] were 23.5 µM (active), 23.5 µM (active) and 18.7 µM (active), respectively.
